In PubChem BioAssay (Tox21):
Several values for one entry are separate records, joined by “and”; a condition that tells them apart may be missing. Identical values can stand only once. Unmarked numbers belong to inactive results. Records with an inconclusive call do not appear. A call without a number means that no potency is given here. Activity calls are given as the source filed them. Unless noted, the call rests on the fitted dose curve; in most records, active means well fitted curve in the direction sought with a large enough effect in the repeat runs; inconclusive means weak or mixed curves; inactive means no such curve, though single readings can be large; an effect the other way counts as inactive or inconclusive.

Legend:
[1] = qHTS assay to identify small molecule agonists of the hypoxia (HIF-1) signaling pathway - cell viability counter screen (AID 1224844; calls by dose curve; further: nearly all actives have a fitted effect of over 50% in size; further: potency means the concentration at half of the fitted maximal effect)
Procedure, shortened: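 CellTiter-Glo luminescence read-out, 30 min RT, taken in the same wells as the beta-lactamase HRE reporter assay; HRE-bla ME-180 cells, 0.5% dialyzed FBS, 17 hr compound treatment at 37C, 5% CO2.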

[2] = qHTS assay to identify small molecule agonists of the hypoxia (HIF-1) signaling pathway (AID 1224846; active means well fitted activation curve with a large enough effect in the signal ratio in the repeat runs, not every such curve was filed as active; the % refers to the signal ratio)
Procedure, shortened: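 Beta-lactamase FRET read-out (CCF4-AM substrate) from ME-180 cells carrying an HRE-driven bla reporter, after 17 hrs compound exposure at 37C/5% CO2. Cells were seeded at 2,000 per well in 0.5% dialyzed FBS medium and preincubated 5 hrs.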

[3] = qHTS assay to identify small molecule agonists of H2AX - cell viability counter screen (AID 1224847; calls by dose curve; further: top concentration of the series differs between compounds; nearly all actives have a fitted effect of over 30% in size)
Procedure, shortened: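 Viability of CHO-K1 (wild type) cells after 3 hr compound exposure was measured by CellTiter-Glo luminescence.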

[4] = qHTS RealTime-Glo MT Cell Viability Assay in HEK293 cells - 32 hour (AID 1224868); further: top concentration of the series differs between compounds; nearly all actives have a fitted effect of over 50% in size
Procedure, shortened: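 HEK293 cells were seeded at 600 cells/well together with NanoLuc luciferase and cell-permeant prosubstrate, preincubated 5 h at 37 C/5% CO2, then given compound in DMSO by pintool. Luminescence from viable-cell prosubstrate reduction was read repeatedly over 40 h.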

[5] = A CellTox Green Cytotoxicity Assay to monitor cytotoxicity in HEK293 cells - 0 hour (AID 1224869); further: nearly all actives have a fitted effect of over 50% in size
Procedure, shortened: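 Read-out: fluorescence of a cell-impermeant cyanine dye staining DNA of dead cells, proportional to cytotoxicity. HEK293, 600 cells/well with reagent, compound (23 nL DMSO) added after 5 h; reads at 0, 8, 16, 24, 32, 40 h.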

[6] = qHTS RealTime-Glo MT Cell Viability Assay in HepG2 cells - 40 hour (AID 1224870); further: nearly all actives have a fitted effect of over 50% in size
Procedure, shortened: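 HepG2 cells mixed with RealTime-Glo MT reagents (NanoLuc plus cell-permeant prosubstrate) were seeded at 600 cells/well, incubated 5 h at 37 C/5% CO2, then pinned with compounds in DMSO; nonlytic luminescence tracked viability during 40 h treatment.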

[7] = qHTS assay to identify small molecule antagonists of the estrogen related receptor (ERR) signaling pathway from Tox21 library (AID 1224848); further: nearly all actives have a fitted effect of over 50% in size; further: potency means the concentration at half of the fitted maximal effect
Procedure, shortened: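 First, 2,000 ERR cells per well were plated and held 6 h at 37 C/5% CO2. Next, compounds in DMSO were pinned in and left 18 h at 37 C. Finally, ONE-Glo was added and luminescence read after 30 min at room temperature.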

[8] = qHTS RealTime-Glo MT Cell Viability Assay in HepG2 cells - 24 hour (AID 1224867); further: nearly all actives have a fitted effect of over 50% in size
Procedure, shortened: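 HepG2 cells were seeded at 600 cells/well together with NanoLuc luciferase and a cell-permeant prosubstrate, preincubated 5 h at 37 C/5% CO2, then pin-dosed with compounds in DMSO. Nonlytic luminescence from viable cells was read at each time point.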

[9] = qHTS assay to identify small molecule agonists of the estrogen related receptor (ERR) signaling pathway from Tox21 library (AID 1224849; calls by dose curve; further: nearly all actives have a fitted effect of over 15% in size); conditions: ERR reporter cell line, ONE-Glo luciferase, 18 h; at 92.4 µM (top of the series)
Procedure, shortened: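 Luminescence readout (ONE-Glo, 30 min RT) after 18 h compound exposure at 37 C of NTP-supplied ERR reporter cells; cells were plated 6 h before compound addition by pin tool.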

SMILES	Potency [1]	outcome [2]	Potency [3]	Potency [4]	Potency [5]	Potency [6]	Potency [7]	Potency [8]	activity change, positive = activation [9]	activity change, negative = cytotoxicity [1]
O=C(Cl)c1ccc(C(=O)Cl)cc1	inactive	inactive	inactive	inactive	inactive	inactive	–	–	–	–
CS(=O)(=O)c1ccc(Cl)cc1	inactive	inactive	inactive	inactive	inactive	inactive	inactive	–	–	–
Cc1cc(CC(=O)O)n(C)c1C(=O)c1ccc(Cl)cc1	inactive	inactive	inactive	inactive	inactive	inactive	–	inactive	–	–
COc1ccc([C@@H]2CC(=O)c3c(O)cc(O[C@@H]4O[C@H](CO[C@@H]5O[C@@H](C)[C@H](O)[C@@H](O)[C@H]5O)[C@@H](O)[C@H](O)[C@H]4O)cc3O2)cc1OC	inactive	inactive	inactive	inactive	inactive	inactive	–	inactive	–	–
CCCCCCCCC(=O)O	inactive	inactive	inactive	inactive	inactive	inactive	–	inactive	–	–
Nc1cccc(N)n1	inactive	inactive	inactive	inactive	inactive	inactive	–	inactive	–	–
Cc1nnc(NS(=O)(=O)c2ccc(N)cc2)s1	inactive	–	inactive	inactive	inactive	inactive	–	–	–	–
COc1c(Cl)ccc(Cl)c1C(=O)O	inactive	inactive	inactive	inactive	inactive	inactive	–	inactive	–	–
COC(=O)/C=C\C(=O)OC	inactive	inactive	inactive	inactive	inactive	inactive	inactive	–	–	–
CC/C=C(\C(=O)N[C@@H]1C(=O)N2C(C(=O)OCOC(=O)C(C)(C)C)=C(COC(N)=O)CS[C@H]12)c1csc(N)n1	inactive	inactive	inactive	inactive	inactive	inactive	–	inactive	–	–
O=C(O)C1=NN(c2ccc(S(=O)(=O)O)cc2)C(=O)C1	inactive	inactive	inactive	inactive	inactive	inactive	–	–	–	–
Nc1cccc(C(F)(F)F)c1	inactive	inactive	inactive	inactive	inactive	inactive	inactive	–	–	–
CC(O)CNCC(C)O (stereo unspecified)	inactive	inactive	inactive	inactive	inactive	inactive	–	inactive	–	–
Nc1nc(N)c2nc(-c3ccccc3)c(N)nc2n1	inactive	–	inactive	inactive	inactive	inactive	24.6 µM (active) and 21.7 µM (active)	–	–	–
NC(N)=S	inactive	inactive	inactive	inactive	inactive	inactive	–	inactive	–	–
CO[Si](CCCNCCN)(OC)OC	inactive	inactive	inactive	inactive	inactive	inactive	–	inactive	–	–
OCc1ccc(Cl)cc1Cl	inactive	inactive	inactive	inactive	inactive	inactive	–	–	–	–

SMILES	Potency [1]	outcome [2]	Potency [3]	Potency [4]	Potency [5]	Potency [6]	Potency [7]	Potency [8]	activity change, positive = activation [9]	activity change, negative = cytotoxicity [1]
O=C(c1ccccc1)c1ccc(O)c(O)c1O	–	inactive	inactive	inactive	inactive	inactive	inactive	–	-7.85% and -0.637%	–
CCCCCCCCCCCC(=O)N(C)CC(=O)O	–	inactive	inactive	inactive	inactive	inactive	–	inactive	–	0.126% [at 6.97 µM]
O=C1O[C@H]([C@H](O)CO)C(O)=C1O	inactive	inactive	inactive	inactive	inactive	inactive	–	–	–	–
Clc1cccc(Cl)c1NC1=NCCN1	inactive	–	inactive	inactive	inactive	inactive	–	inactive	–	–
NC(=O)c1ncn([C@@H]2O[C@H](CO)[C@@H](O)[C@H]2O)n1	18.3 µM (active)	–	inactive	inactive	inactive	inactive	–	inactive	–	–
COc1c2ccoc2cc2oc(=O)ccc12	inactive	inactive	inactive	inactive	inactive	inactive	–	–	–	–
CC(=O)Nc1ccc(CC(=O)O)cc1	inactive	inactive	inactive	inactive	inactive	inactive	inactive	–	–	–
Cc1ccncc1	inactive	inactive	inactive	inactive	inactive	inactive	–	–	–	–
O=c1c(O)c(-c2ccc(O)c(O)c2)oc2cc(O)cc(O)c12	inactive	–	–	inactive	inactive	inactive	–	inactive	–	–
O=C(NCC1CCCCN1)c1cc(OCC(F)(F)F)ccc1OCC(F)(F)F (stereo unspecified)	inactive	–	inactive	inactive	inactive	inactive	–	inactive	–	–
CC(C)c1ccc(C(C)C)cc1	inactive	inactive	inactive	inactive	inactive	inactive	–	–	–	–
Cc1cccc(C)c1[N+](=O)[O-]	inactive	inactive	inactive	inactive	inactive	inactive	–	inactive	–	–
CC(=O)OC[C@H]1O[C@@](COC(C)=O)(O[C@H]2O[C@H](COC(C)=O)[C@@H](OC(C)=O)[C@H](OC(C)=O)[C@H]2OC(C)=O)[C@@H](OC(C)=O)[C@@H]1OC(C)=O	inactive	inactive	inactive	inactive	inactive	inactive	–	inactive	–	–
C[Si](C)(C)N[Si](C)(C)C	inactive	inactive	inactive	inactive	inactive	inactive	–	inactive	–	–
O=C1C(N(CO)C(=O)NCO)N(CO)C(=O)N1CO (stereo unspecified)	inactive	inactive	inactive	inactive	inactive	inactive	–	inactive	–	–
COc1ccc(N)c(OC)c1	inactive	inactive	inactive	inactive	inactive	inactive	–	inactive	–	–
